Measurements reported in the supplement of paper PMC4466140.

Legend:
Assay in all cases: SPOT peptide array binding signal intensity (averaged, normalized) (arbitrary units (background-subtracted, floor 0; scale differs between SH3 domains)); higher = stronger binding of the SH3 domain to the peptide
AgAbp1 = molecular target: AgAbp1
Procedure, shortened: (§1)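 E. coli BL21(DE3) was used to express GST-fused SH3 domains from four yeast species, which were then purified on glutathione Sepharose. These were incubated at 10 μg/ml in TBS-based blocking buffer overnight at 4°C on cellulose membranes carrying synthetic 15-mer peptides, in which cysteines were replaced by serines. Binding signal is the replicate average of normalized, background-subtracted spot intensity, in arbitrary units that differ between domains.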

AgBbc1 = molecular target: AgBbc1
Procedure, shortened: as §1

AgBem1-D1 = molecular target: AgBem1-D1
Procedure, shortened: as §1

AgBzz1-D1 = molecular target: AgBzz1-D1
Procedure, shortened: as §1

AgBzz1-D2 = molecular target: AgBzz1-D2
Procedure, shortened: as §1

AgCyk3 = molecular target: AgCyk3
Procedure, shortened: as §1

AgFus1 = molecular target: AgFus1
Procedure, shortened: as §1

AgHof1 = molecular target: AgHof1
Procedure, shortened: as §1

AgHse1 = molecular target: AgHse1
Procedure, shortened: as §1

AgLsb1 = molecular target: AgLsb1
Procedure, shortened: as §1

AgLsb4 = molecular target: AgLsb4
Procedure, shortened: as §1

AgMyo5 = molecular target: AgMyo5
Procedure, shortened: as §1

AgNbp2 = molecular target: AgNbp2
Procedure, shortened: as §1

AgRvs167 = molecular target: AgRvs167
Procedure, shortened: as §1

AgSho1 = molecular target: AgSho1
Procedure, shortened: as §1

AgSla1-D1-D2 = molecular target: AgSla1-D1-D2
Procedure, shortened: as §1

AgSla1-D3 = molecular target: AgSla1-D3
Procedure, shortened: as §1

CaAbp1-D1 = molecular target: CaAbp1-D1
Procedure, shortened: as §1

CaAbp1-D2 = molecular target: CaAbp1-D2
Procedure, shortened: as §1

CaBbc1 = molecular target: CaBbc1
Procedure, shortened: as §1

CaBem1-D1 = molecular target: CaBem1-D1
Procedure, shortened: as §1

CaBzz1-D1 = molecular target: CaBzz1-D1
Procedure, shortened: as §1

CaBzz1-D2 = molecular target: CaBzz1-D2
Procedure, shortened: as §1

CaCyk3 = molecular target: CaCyk3
Procedure, shortened: as §1

CaFus1 = molecular target: CaFus1
Procedure, shortened: as §1

CaHof1 = molecular target: CaHof1
Procedure, shortened: as §1

CaHse1 = molecular target: CaHse1
Procedure, shortened: as §1

CaLsb1 = molecular target: CaLsb1
Procedure, shortened: as §1

CaLsb4 = molecular target: CaLsb4
Procedure, shortened: as §1

CaMyo5 = molecular target: CaMyo5
Procedure, shortened: as §1

CaNbp2 = molecular target: CaNbp2
Procedure, shortened: as §1

CaRvs167 = molecular target: CaRvs167
Procedure, shortened: as §1

CaRvs167-3 = molecular target: CaRvs167-3
Procedure, shortened: as §1

CaSho1 = molecular target: CaSho1
Procedure, shortened: as §1

CaSla1-D1-D2 = molecular target: CaSla1-D1-D2
Procedure, shortened: as §1

CaSla1-D3 = molecular target: CaSla1-D3
Procedure, shortened: as §1

ScAbp1 = molecular target: ScAbp1
Procedure, shortened: as §1

ScBbc1 = molecular target: ScBbc1
Procedure, shortened: as §1

ScBem1-D1 = molecular target: ScBem1-D1
Procedure, shortened: as §1

ScBzz1-D1 = molecular target: ScBzz1-D1
Procedure, shortened: as §1

ScBzz1-D2 = molecular target: ScBzz1-D2
Procedure, shortened: as §1

ScCyk3 = molecular target: ScCyk3
Procedure, shortened: as §1

ScFus1 = molecular target: ScFus1
Procedure, shortened: as §1

ScHof1 = molecular target: ScHof1
Procedure, shortened: as §1

ScHse1 = molecular target: ScHse1
Procedure, shortened: as §1

ScLsb1 = molecular target: ScLsb1
Procedure, shortened: as §1

ScLsb2 = molecular target: ScLsb2
Procedure, shortened: as §1

ScLsb3 = molecular target: ScLsb3
Procedure, shortened: as §1

ScLsb4 = molecular target: ScLsb4
Procedure, shortened: as §1

ScMyo3 = molecular target: ScMyo3
Procedure, shortened: as §1

ScMyo5 = molecular target: ScMyo5
Procedure, shortened: as §1

ScNbp2 = molecular target: ScNbp2
Procedure, shortened: as §1

ScPex13 = molecular target: ScPex13
Procedure, shortened: as §1

ScRvs167 = molecular target: ScRvs167
Procedure, shortened: as §1

ScSho1 = molecular target: ScSho1
Procedure, shortened: as §1

ScSla1-D1-D2 = molecular target: ScSla1-D1-D2
Procedure, shortened: as §1

ScSla1-D3 = molecular target: ScSla1-D3
Procedure, shortened: as §1

SpAbp1-D1 = molecular target: SpAbp1-D1
Procedure, shortened: as §1

SpBbc1 = molecular target: SpBbc1
Procedure, shortened: as §1

SpBzz1-D1 = molecular target: SpBzz1-D1
Procedure, shortened: as §1

SpBzz1-D2 = molecular target: SpBzz1-D2
Procedure, shortened: as §1

SpCyk3 = molecular target: SpCyk3
Procedure, shortened: as §1

SpHof1 = molecular target: SpHof1
Procedure, shortened: as §1

SpHof1-2 = molecular target: SpHof1-2
Procedure, shortened: as §1

SpHof1-3 = molecular target: SpHof1-3
Procedure, shortened: as §1

SpHse1 = molecular target: SpHse1
Procedure, shortened: as §1

SpLsb1 = molecular target: SpLsb1
Procedure, shortened: as §1

SpLsb4 = molecular target: SpLsb4
Procedure, shortened: as §1

SpMyo1 = molecular target: SpMyo1
Procedure, shortened: as §1

SpNbp2 = molecular target: SpNbp2
Procedure, shortened: as §1

SpPex13 = molecular target: SpPex13
Procedure, shortened: as §1

SpRvs167 = molecular target: SpRvs167
Procedure, shortened: as §1

SpSla1-D1-D2 = molecular target: SpSla1-D1-D2
Procedure, shortened: as §1

SpSla1-D3 = molecular target: SpSla1-D3
Procedure, shortened: as §1

Measured: SPOT peptide array binding signal intensity

GDHPKGPPPPPPPPD
1470: CaBzz1-D2
1010: AgMyo5
≤ 0: AgAbp1 | AgBbc1 | AgBem1-D1 | AgCyk3 | AgHof1 | AgHse1 | AgLsb1 | AgLsb4 | AgRvs167 | AgSla1-D1-D2 | CaAbp1-D1 | CaAbp1-D2 | CaBbc1 | CaBem1-D1 | CaHof1 | CaLsb1 | CaLsb4 | CaNbp2 | CaSho1 | CaSla1-D1-D2 | CaSla1-D3 | ScAbp1 | ScBbc1 | ScBem1-D1 | ScBzz1-D2 | ScCyk3 | ScFus1 | ScHof1 | ScLsb1 | ScLsb2 | ScLsb3 | ScLsb4 | ScRvs167 | ScSho1 | ScSla1-D1-D2 | ScSla1-D3 | SpAbp1-D1 | SpBbc1 | SpCyk3 | SpHof1 | SpHof1-2 | SpHof1-3 | SpLsb1 | SpLsb4 | SpPex13 | SpRvs167 | SpSla1-D1-D2 | SpSla1-D3
2370: CaBzz1-D1
3: AgFus1 | AgNbp2 | AgSho1 | ScNbp2
4: CaCyk3
1020: ScMyo5
67: SpBzz1-D1
34: CaMyo5
43: AgBzz1-D2
699: AgSla1-D3
0.333: CaRvs167
7.63e-06: ScPex13
18.5: SpNbp2
19: CaFus1
1030: ScBzz1-D1
16: ScHse1
1: CaRvs167-3 | SpHse1
440: AgBzz1-D1
1570: SpMyo1
3.5: CaHse1
1170: ScMyo3
2: SpBzz1-D2
